# Test results reported in PubChem BioAssay AID449739 (Vanderbilt High Throughput Screening Facility, 2010).
# Hit rate of the full screen: of about 100,000 compounds, about 4,200 (4.2%) were called active. What follows is part of a selection rich in actives, with near analogues and random picks from the rest. Values without a mark were called inactive.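 How the source made its calls: active means single-dose well whose peak fluorescence ratio is a statistical outlier from its plate by either plate-standardised score or position-corrected B-score; inactive means the rest.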
# Target: Voltage-dependent T-type calcium channel subunit alpha-1H (Homo sapiens) (UniProt O95180)
# Sequence (O95180 whole entry, looked up): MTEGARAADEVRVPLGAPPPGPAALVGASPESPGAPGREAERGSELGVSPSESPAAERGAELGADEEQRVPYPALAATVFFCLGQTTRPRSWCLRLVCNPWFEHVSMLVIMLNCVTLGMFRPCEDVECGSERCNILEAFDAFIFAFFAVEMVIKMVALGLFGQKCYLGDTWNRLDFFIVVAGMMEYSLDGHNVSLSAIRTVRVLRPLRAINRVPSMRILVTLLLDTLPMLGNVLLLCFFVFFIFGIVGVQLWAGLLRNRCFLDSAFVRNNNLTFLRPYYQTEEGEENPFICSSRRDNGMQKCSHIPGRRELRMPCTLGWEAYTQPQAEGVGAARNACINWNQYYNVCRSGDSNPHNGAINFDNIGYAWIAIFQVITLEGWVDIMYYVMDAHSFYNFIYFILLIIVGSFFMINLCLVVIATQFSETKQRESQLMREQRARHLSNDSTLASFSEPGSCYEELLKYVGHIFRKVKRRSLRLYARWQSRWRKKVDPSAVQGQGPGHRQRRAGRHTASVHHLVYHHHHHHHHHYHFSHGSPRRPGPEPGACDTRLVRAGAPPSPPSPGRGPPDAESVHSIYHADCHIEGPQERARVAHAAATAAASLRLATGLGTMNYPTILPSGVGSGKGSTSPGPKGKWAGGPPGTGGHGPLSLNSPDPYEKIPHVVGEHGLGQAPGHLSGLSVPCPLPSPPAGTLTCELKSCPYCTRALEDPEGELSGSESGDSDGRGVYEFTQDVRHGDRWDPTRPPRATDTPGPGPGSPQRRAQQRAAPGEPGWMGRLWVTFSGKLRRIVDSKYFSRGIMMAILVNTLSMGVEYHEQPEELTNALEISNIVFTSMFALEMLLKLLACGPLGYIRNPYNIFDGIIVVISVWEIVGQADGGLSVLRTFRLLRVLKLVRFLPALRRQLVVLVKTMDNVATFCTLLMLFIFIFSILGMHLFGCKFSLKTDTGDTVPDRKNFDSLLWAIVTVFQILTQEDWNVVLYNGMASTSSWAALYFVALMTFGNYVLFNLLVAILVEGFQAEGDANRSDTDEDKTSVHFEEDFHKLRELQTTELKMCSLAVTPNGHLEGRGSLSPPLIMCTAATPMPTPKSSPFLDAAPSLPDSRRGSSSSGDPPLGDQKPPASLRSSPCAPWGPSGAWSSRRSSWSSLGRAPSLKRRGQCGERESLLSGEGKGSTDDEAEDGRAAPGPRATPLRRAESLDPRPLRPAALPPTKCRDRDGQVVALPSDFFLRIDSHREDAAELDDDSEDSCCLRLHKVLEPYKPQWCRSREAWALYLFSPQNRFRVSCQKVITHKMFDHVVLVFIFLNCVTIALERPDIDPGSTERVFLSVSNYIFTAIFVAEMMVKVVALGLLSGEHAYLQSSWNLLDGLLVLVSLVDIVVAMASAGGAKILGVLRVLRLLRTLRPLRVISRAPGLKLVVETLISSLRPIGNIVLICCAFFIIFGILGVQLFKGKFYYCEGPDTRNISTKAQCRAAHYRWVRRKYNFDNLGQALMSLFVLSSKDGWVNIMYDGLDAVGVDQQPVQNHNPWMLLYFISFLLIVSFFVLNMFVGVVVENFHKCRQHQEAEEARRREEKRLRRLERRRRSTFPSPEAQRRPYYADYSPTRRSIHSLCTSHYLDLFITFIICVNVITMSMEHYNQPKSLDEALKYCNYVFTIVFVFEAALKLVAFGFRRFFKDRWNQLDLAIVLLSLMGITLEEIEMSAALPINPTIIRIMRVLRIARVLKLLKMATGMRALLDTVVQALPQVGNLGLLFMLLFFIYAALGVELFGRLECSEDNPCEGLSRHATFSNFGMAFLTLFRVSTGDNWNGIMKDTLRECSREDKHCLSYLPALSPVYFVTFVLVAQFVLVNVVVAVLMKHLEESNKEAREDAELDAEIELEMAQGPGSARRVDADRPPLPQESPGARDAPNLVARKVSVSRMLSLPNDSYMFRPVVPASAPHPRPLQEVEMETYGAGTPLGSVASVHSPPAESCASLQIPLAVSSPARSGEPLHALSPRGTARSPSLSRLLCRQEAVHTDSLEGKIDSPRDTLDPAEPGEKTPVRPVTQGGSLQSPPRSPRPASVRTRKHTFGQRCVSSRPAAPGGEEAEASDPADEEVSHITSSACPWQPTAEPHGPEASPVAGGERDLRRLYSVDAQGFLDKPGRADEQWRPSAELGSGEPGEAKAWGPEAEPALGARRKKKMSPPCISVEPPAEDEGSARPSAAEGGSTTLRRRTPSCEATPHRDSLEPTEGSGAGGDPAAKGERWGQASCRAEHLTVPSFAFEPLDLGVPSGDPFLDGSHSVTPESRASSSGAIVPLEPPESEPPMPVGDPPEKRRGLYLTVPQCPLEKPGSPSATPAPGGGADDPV
# Test: Cav3.2 calcium influx blockers – cell-based, Fluo-4 calcium fluorescence, FDSS, MLSMR library, primary screen (AID 449739)
# Details: Cav3.2-expressing cells, at 10 µM, hits give low values
row,SMILES,B-score
1,O=C(COc1ccccc1)NCCc1nc2ccccc2[nH]1,0.299
2,O=c1[nH]n(-c2cccc(Cl)c2)c2ncccc12,0.173
3,NC(=O)N1CCCC1C(=O)Nc1ccc(Cl)c(Cl)c1 (configuration not stated),-0.377
4,Cc1cccc(NC(=S)Nc2ccc(Br)cc2)c1,-1.14
5,C[C@H]1CC[C@]2(O[C@@H](CCO)C[C@@H](O)[C@@H]2O)O1,-0.0046
6,O=C(COC(=O)c1ccc2c(c1)OCCO2)NCc1ccccc1,-0.412
7,NC(=O)[C@H]1CC2(CC(c3cccc(NC(=O)[C@H]4CCC(=O)N4)c3)=NO2)CN1C(=O)c1ccccc1C(=O)c1ccccc1 (some centres not stated),-0.157
8,Cc1[nH]n(-c2cccc(Cl)c2)c(=O)c1/C=N/n1c(C)nc2ccccc2c1=O,-5.96 (active)
9,COc1ccc(OC)c2sc(NC(=O)C3COc4ccccc4O3)nc12 (configuration not stated),-4.42 (active)
10,NC1=NC[C@@H](Cc2ccc(O)cc2)N1CC1CCCCC1,0.0175
11,COc1ccc(C(F)(F)F)cc1N/C=C\c1nnnn1-c1ccc(C)cc1,-3.02
12,O=C(NCc1ccccc1)[C@H]1C[C@@H]1[C@H](NP(=O)(c1ccccc1)c1ccccc1)c1ccccc1,-4.19 (active)
13,CN1/C(=c2/s/c(=C3/C(=O)N(c4ccccc4)NC3=Nc3ccccc3)n(C)c2=O)C(C)(C)c2ccccc21,-2.19
14,Clc1cccc(-c2nc3nc4ccccc4nc3n2Cc2ccco2)c1,-2.21
15,Cc1cccc(N2C(=O)C3C(c4ccccc4)OC4(C(=O)c5ccccc5C4=O)C3C2=O)c1 (configuration not stated),-0.244
16,N#Cc1nc(-c2ccc(OCc3ccccc3)cc2)oc1NCCCN1CCOCC1,-0.428
17,O=C(COc1ncnc2c(Cl)cc(Cl)cc12)N1CCN(S(=O)(=O)c2ccccc2)CC1,0.727
18,O=C(Cc1ccc(S(=O)(=O)N2CCCC2)s1)NC1CCCCCC1,0.271
19,CCOC(=O)c1ccc(N2C(=O)CC(N(C)Cc3ccccc3)C2=O)cc1 (configuration not stated),0.0731
20,COC/C=C/C1=CC2=CC(=O)C(C)(OC(=O)CCC(=O)OC)C(=O)C2=CO1 (configuration not stated),-0.853
21,CONC(=O)c1cc(OCC(F)(F)F)ccc1OCC(F)(F)F,0.627
22,Cc1nn2c(c1-c1ccccc1)N=C(c1ccco1)CC2c1ccccc1 (configuration not stated),-4.41 (active)
23,O=C(COc1ccccc1)NCc1ccc2c(c1)OCO2,-1.91

row,SMILES,B-score
1,COC(=O)c1ccc(C2C(Oc3ccccc3C)C(=O)N2CCc2ccc(OC)c(OC)c2)cc1 (configuration not stated),-2.96
2,Cc1nc2c(C(=O)NCc3ccc4c(c3)OCO4)c[nH]n2c(=O)c1Cc1ccccc1F,-5.22 (active)
3,Cc1cc2ncn(CCCCOc3ccccc3)c2cc1C,-4.34 (active)
4,Cc1onc(-c2ccccc2Cl)c1C(=O)OCC(=O)c1ccccc1,-0.332
5,O=C(CN1CCOCC1)Nc1ccccc1,-0.393
6,CCO[C@H]1OC(C(=O)Nc2ccccc2)=C[C@@H](C2CC2)[C@@H]1CCCO,0.964
7,CC(=O)Nc1ccccc1C(=O)C(=O)Nc1ccc(F)cc1,0.288
8,C#CCCOC(=O)N1C2=NC(C(=O)OC)=C(C(=O)OC)[C@@H]3N(C)c4ccc(OC)cc4[C@]23C[C@H]1C(=O)OC,0.061
9,CCOC(=O)CSc1nc2c(sc(=S)n2CCc2ccccc2)c(=O)n1Cc1ccco1,-3.99
10,O=C(COc1ccc(Cl)cc1)NCCC1=CCCCC1,-2.12
11,O=C(Nc1ccc(N2CCN(C(=O)c3ccccc3)CC2)c(Cl)c1)c1cccnc1,1.44
12,CCOC(=O)COc1ccc(Cl)cc1C1NC(=O)NC(C)=C1C(C)=O (configuration not stated),0.0116
13,Cc1ccccc1C(=O)N1CCC(C(=O)Nc2ccc(S(=O)(=O)N(C)C(C)C)cc2)CC1,0.159
14,O=C(CSCc1ccc([N+](=O)[O-])cc1)Nc1cccc(C(=O)Nc2ccccc2C(=O)O)c1,-1.32
15,CCOC(=O)C[C@H]1c2ccc(C(F)(F)F)cc2S(=O)(=O)N1c1ccccc1,-2.6
16,COc1c(O)cc2oc(-c3ccc(O)c(O)c3)cc(=O)c2c1O,1.78
17,CC(C)(C)n1nc(Cc2cccc3ccccc23)c(C#N)c1N,-1.32
18,COc1ccc(C(=O)CN2C(=O)NC(C)(c3ccc(C)cc3)C2=O)cc1OC (configuration not stated),-0.586
19,CC(C)C(=O)NC(=S)Nc1ccccc1F,-0.107
20,O=C(CSCc1ccc(Cl)cc1)N1CCN(Cc2ccc3c(c2)OCO3)CC1,-5.77 (active)
21,CC(C)(C)NS(=O)(=O)c1ccc(NC(=O)NC2CCCCC2)cc1,-0.833
22,O=C(CSc1nc2ccccc2o1)N1CCN(c2ccccc2)CC1,-0.102
23,CN(C)c1ccc(NC(=S)N(CCc2ccccc2)C2CC(=O)N(c3c(Cl)cccc3Cl)C2=O)cc1 (configuration not stated),-7.09 (active)

row,SMILES,B-score
1,COC(C[C@@H](O)[C@H](C)[C@H](O)COCc1ccccc1)OC,0.321
2,CNC(=O)c1ccc2nc(NC(C)=O)sc2c1,1.09
3,O=C(Nc1ccn(Cc2ccc(F)cc2)n1)c1ccncc1,0.582
4,COC(=O)/C(=C\Nc1ccccc1)NC(=O)c1ccc(Cl)cc1Cl,-5.14 (active)
5,CC(=O)Nc1ccn(Cc2c(F)cccc2Cl)n1,-0.881
6,COc1ccc(CC(=O)Nc2sc(Cc3ccccc3)c(C)c2C(N)=O)cc1,-0.493
7,C/C(=N\NS(=O)(=O)c1ccc(Br)cc1)c1cccs1,-5.02 (active)
8,CCCC(=O)Nc1cc(OCC)c(NC(=O)NC2CCCCC2)cc1OCC,0.0578
9,COc1cccc(N2CCN(C(=O)Nc3ccc4c(c3)NC(=O)CO4)CC2)c1,-0.0474
10,Cc1nc(NC(=O)c2cccc(Cl)c2)sc1-c1csc(Nc2cccc(Cl)c2)n1,1.63
11,CC1(C)CC(=O)C2=C(C1)N=C1SCCC(=O)N1C2c1ccc(C(F)(F)F)cc1 (configuration not stated),-1.88
12,CC1CCCN(Cc2nc3c(c(=O)n(C)c(=O)n3C)n2CC(=O)c2ccccc2)C1 (configuration not stated),-0.792
13,COc1ccc(C(=O)CSc2nnc(COc3ccccc3)n2Cc2ccco2)cc1,-4.51 (active)
14,COc1ccc(C(=O)Nc2ncc3c(n2)-c2ccccc2CC3)cc1,0.00103
15,CCCCN1C(=S)NC[C@@H]1C(C)CC (some centres not stated),-0.603
16,Cc1ccc(-n2c(SCC(=O)Nc3ccc4c(c3)OCO4)nnc2-c2ccoc2C)cc1,-0.45
17,Cc1ccc(C(=O)NNC(=O)OC(C)(C)C)c(Cl)c1,-0.27
18,COC(C/C=C/C(=O)[C@@H](C)OCc1ccccc1)OC,-1.65
19,CCOC(=O)c1sc(NC(=O)CSc2nc3c(c(=O)n2-c2ccccc2)SCC3)c(C(=O)OCC)c1C,-0.157
20,COc1ccc(C(C(O)C(=O)c2c[nH]c3ccccc23)N2CCN(c3ccccc3)CC2)cc1 (configuration not stated),-6.38 (active)
21,COC(C[C@@H](O)C[C@H](O)[C@H](C)OCc1ccccc1)OC,1.07
22,CCOC(=O)c1ccccc1NC(=O)c1c(N)n(C)c(=O)[nH]c1=O,1.01
23,O=C1CCCC2=C1C(c1ccccc1)n1c(s/c(=C/c3cccc(F)c3)c1=O)=N2 (configuration not stated),0.975

row,SMILES,B-score
1,CSc1cccc(NC(=O)CSc2ccccc2)c1,-6.09 (active)
2,O=C(COC(=O)c1ccccc1NC(=O)c1ccco1)Nc1ccc2c(c1)OC(F)(F)O2,-1.68
3,Cc1cccc(OCCCC(=O)Nc2ccc(S(=O)(=O)N3CCCC3)cc2)c1,-4.11
4,O=C(CCn1c(=O)[nH]c2ccccc2c1=O)NCCCN1CCN(c2cccc(Cl)c2)CC1,-7.26 (active)
5,CCN(CC)CCN1C(=O)C(=O)/C(=C(/O)c2cnn(-c3ccccc3)c2C)C1c1cccs1 (configuration not stated),0.414
6,C=CCOC(=O)C1=C(C)NC(C)=C(C(=O)OCC=C)C1c1cccs1,-3.25
7,O=C(c1cccs1)N1CCN(Cc2ccc3c(c2)OCO3)CC1,0.274
8,CN(C(=O)CC(NC(=O)c1ccccc1)(c1ccccc1)c1ccccc1)c1ccccc1,-8.96 (active)
9,COc1cc(OC)c2ccc(=O)oc2c1C(CCN1CCN(c2ccccc2)CC1)c1ccc2c(c1)OCO2 (configuration not stated),-0.318
10,Cn1cnc([N+](=O)[O-])c1Sc1ccccc1,0.333
11,CCn1c(O)c(N=NC2=NC(=O)CS2)c2cc(C)ccc21,-4.99 (active)
12,COC(=O)c1c(-c2cccs2)csc1NC(=O)CSc1ncnc2sc(C)c(C)c12,-0.978
13,CCCCCCNS(=O)(=O)c1ccccc1Br,-1.42
14,COc1ccccc1N1CCN(CCCCOc2ccc(F)cc2)CC1,-5.88 (active)
15,CCCCC(=O)N/N=C(\C)CC(=O)Nc1cc(Cl)ccc1OC,-2.17
16,COC(=O)[C@H](Cc1ccccc1)NC(=O)[C@@H]1C[C@H]1[C@@H](NC(=O)OCc1ccccc1)c1ccccc1,0.0644
17,CN1CCN(C(=O)C2=C[C@H](c3ccc4c(c3)OCO4)C[C@H](OCc3ccc(CO)cc3)O2)CC1,0.346
18,Cc1cccc(S(=O)(=O)CC(=O)Nc2nc(-c3ccccc3)cs2)c1,-8.29 (active)
19,C#CCOCCOCCOCCNc1nc(N2CCN(C(=O)[C@H](CCC(=O)O)n3cc(C(N)CO)nn3)CC2)nc(N2CCN(C(=O)[C@H](CCCCN)n3cc(C(N)CC(C)C)nn3)CC2)n1 (some centres not stated),-1.41
20,CCn1cc(C(=O)NCc2ccc3c(c2)OCO3)c2cc(OC)c(OC)cc2c1=O,0.417
21,C#CCNC(=O)[C@H](Cc1ccc(C(=O)c2ccccc2)cc1)NC(=O)OC(C)(C)C,0.229
22,CCNC(=S)NNC(=O)Cc1ccccc1,0.703
23,COc1ccc2oc(C)c(NC(C)=O)c2c1,0.131
